This passage reports Potency results from PubChem BioAssay (NCATS).

Records with an inconclusive call do not appear. A call without a number means that no potency is given here. Active and inactive are the calls of the source. The call rests on the fitted dose curve; in most records, active means well fitted inhibition curve with a large enough effect; inconclusive means small, poorly fitted or top-dose-only effect; inactive means flat fitted curve, though single readings scatter.
Potency means the concentration at half of the fitted maximal effect.

Luciferin 4-monooxygenase (Photinus pyralis), sequence (P08659 whole entry, looked up): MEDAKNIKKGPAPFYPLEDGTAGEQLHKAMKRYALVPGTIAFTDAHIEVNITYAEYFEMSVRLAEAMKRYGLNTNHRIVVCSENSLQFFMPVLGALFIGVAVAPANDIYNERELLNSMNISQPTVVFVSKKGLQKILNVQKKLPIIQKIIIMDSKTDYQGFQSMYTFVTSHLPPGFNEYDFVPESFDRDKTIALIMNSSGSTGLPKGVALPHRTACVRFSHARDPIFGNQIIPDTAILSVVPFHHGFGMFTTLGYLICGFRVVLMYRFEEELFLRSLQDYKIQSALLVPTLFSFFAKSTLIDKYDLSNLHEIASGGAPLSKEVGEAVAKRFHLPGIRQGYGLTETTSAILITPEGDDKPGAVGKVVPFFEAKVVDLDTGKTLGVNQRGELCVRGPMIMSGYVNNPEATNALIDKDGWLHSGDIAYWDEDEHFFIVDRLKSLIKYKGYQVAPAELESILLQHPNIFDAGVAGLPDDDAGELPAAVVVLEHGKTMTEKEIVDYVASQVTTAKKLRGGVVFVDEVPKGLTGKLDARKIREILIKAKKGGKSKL

For the experiment, the target named is Luciferin 4-monooxygenase (Photinus pyralis) (UniProt P08659). Kind of experiment: Biochemical firefly luciferase enzyme assay for NPC (AID 624030). Further: nearly all actives have a fitted effect of over 70% in size. The following applies: purified P. pyralis luciferase, luminescence, 5 min; series mostly up to 58.6 µM. The method, boiled down:
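Counter-screen for direct inhibition of the luciferase enzyme by approved-drug library compounds, run at 10 nM enzyme in 50 mM Tris acetate (final). Luminescence was read within 5 min of enzyme-buffer addition and normalized to PTC124 versus DMSO (0%).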
Regarding `CCN(CC)CC1CCCCN1CC(=O)N1c2ccccc2C(=O)Nc2cccnc21` (stereo not given), the Potency result was “inactive”. For `COc1ccc(Cc2cnc(N)nc2N)cc1OC` the value was “inactive”; for `Cc1cc(NC(=O)C2=C(O)c3ccccc3S(=O)(=O)N2C)no1`, “inactive”; for `Cn1c([N+](=O)[O-])cnc1COC(N)=O`, “inactive”. For the compound `CC(CSC(=O)c1ccccc1)C(=O)N1C[C@@H](Sc2ccccc2)C[C@H]1C(=O)O` (stereo not given in full), the Potency result is “inactive”.

With `NC(=O)NS(=O)(=O)c1ccc(N)cc1`, the Potency entry was “inactive”. Then `Cc1cccc(C)c1NC(=O)CC12CCCN1CCC2`, with “inactive”; and `Cc1c(NC(=O)c2cccnc2)c(=O)n(-c2ccccc2)n1C`, with “inactive”. For `CC(CN(C)C)C(C)(O)Cc1ccc(Cl)cc1` (stereo not given) the value was “inactive”; for `O=C(O)COC(=O)Cc1ccccc1Nc1c(Cl)cccc1Cl`, “inactive”; for `Cc1ccccc1N=Nc1ccc(N=Nc2c(O)ccc3ccccc23)c(C)c1`, “inactive”. Then `NC(N)=NS(=O)(=O)c1ccc(N)cc1`, with “inactive”. Consider `CCOc1ccc(C(=O)OCCN(CC)CC)cc1`, for which the Potency entry was “inactive”.

In the case of `O=C(Cn1ccnc1[N+](=O)[O-])NCCO`, the Potency result was “inactive”. For `CCCNC(C)(C)COC(=O)c1ccccc1` the value was “inactive”; for `Cc1ccc(S(=O)(=O)NC(=O)NC2CCCCCCC2)cc1`, “inactive”; for `COc1ccc(C(=O)NCc2ccc(OCCN(C)C)cc2)cc1OC`, “inactive”.

Take `CC(C)C[C@@H](N)C(=O)O`: the Potency entry is “inactive”.

Consider `CNc1c2c(nn1C)CCCC2`, for which the Potency entry is “inactive”. As for `CN1CCCN=C1COC(=O)C(O)(c1ccccc1)C1CCCCC1` (stereo not given), the Potency entry was “inactive”. Then `O=C(CCBr)N1CCN(C(=O)CCBr)CC1`, with “inactive”; and `NC(N)=NCCN1CCCCCCC1`, with “inactive”. In the case of `COC(=O)c1ccccc1C(=O)c1ccc(OCCN2CCCCC2)cc1`, the Potency entry is “inactive”.

Turning to `COc1ccc(C(=O)N2CCN(CC(=O)N3CCOCC3)CC2)cc1`, the Potency result was “inactive”. In the case of `NS(=O)(=O)c1cc2c(cc1C(F)(F)F)NCNS2(=O)=O`, the Potency entry is “inactive”. For `CN1CCN(C(=O)C2CCCCC2)CC1` the value was “inactive”; for `CCCCCCCCCCC(CO)CCCCCCCC` (stereo not given), “inactive”. Consider `Nc1ccc(C(=O)Oc2ccccc2)c(O)c1`, for which the Potency is 6.42 µM (active). Then `Cc1c(I)c(=O)n(-c2ccccc2)n1C`, with “inactive”; and `CCCCC1(COC(=O)CCC(=O)O)C(=O)N(c2ccccc2)N(c2ccccc2)C1=O`, with “inactive”; and `O=C1c2ccccc2S(=O)(=O)N1CCCCN1CCN(c2ncccn2)CC1`, with “inactive”. For `N[C@@H](Cc1ccc(O)cc1)C(=O)O`, the Potency entry is “inactive”. For `CC(C)CCOC(=O)c1ccc(N(C)C)cc1` the value was 6.42 µM (active).

With `CC1CCN(CCCC(=O)c2ccc(F)cc2)CC1`, the Potency entry is “inactive”. Then `CCS(=O)(=O)CCn1c([N+](=O)[O-])cnc1C`, with “inactive”.
